Assay outcomes: PubChem, several laboratories
M1 antag = antagonists of rat M1 muscarinic receptor. P08482. CHO-M1 cells, Fluo-4 calcium, ACh EC80 antagonist mode; stronger effect = lower value. B-score at 10 µM. actives 3.4% (n = 64,000). AID 628;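 active = calcium fluorescence response, raw or row-and-column corrected B-score, differing from the plate sample mean either way at a set confidence level, mostly lower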
Target sequence (P08482 whole entry, looked up): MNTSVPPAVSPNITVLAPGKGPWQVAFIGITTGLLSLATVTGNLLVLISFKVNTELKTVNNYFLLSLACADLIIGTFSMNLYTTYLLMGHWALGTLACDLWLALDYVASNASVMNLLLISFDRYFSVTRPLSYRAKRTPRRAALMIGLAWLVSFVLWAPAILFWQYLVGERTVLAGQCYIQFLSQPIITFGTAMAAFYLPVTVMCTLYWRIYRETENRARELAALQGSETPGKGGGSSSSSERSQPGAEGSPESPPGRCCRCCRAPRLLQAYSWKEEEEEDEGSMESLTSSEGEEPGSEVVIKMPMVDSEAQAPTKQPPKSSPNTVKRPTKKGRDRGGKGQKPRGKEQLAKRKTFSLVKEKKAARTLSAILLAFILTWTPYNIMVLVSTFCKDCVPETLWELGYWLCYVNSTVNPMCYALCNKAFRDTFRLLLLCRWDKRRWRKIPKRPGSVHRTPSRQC
WNV protease inh = blocks West Nile virus NS2B-NS3 protease activity; P06935; WNV NS2B-NS3 protease, fluorogenic substrate Ex360/Em465; stronger effect = lower value; z-score (no concentration beside the values); actives 0.18% (n = 65,000); in the data active = z-score below about -3
M1 ag = activates the M1 muscarinic receptor; CHO-M1 cells, Fluo-4 calcium fluorescence, agonist mode; stronger effect = higher value; B-score at 10 µM; actives 3% (n = 64,000); AID 626;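 active = fluorescence rise, raw or as B-score row- and column-corrected plate score, outside the 99.7% band of its plate's samples, either direction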
D1 allo mod = allosteric modulators of human D1 dopamine receptor. P21728. HEK293 D1, CRE-luciferase, dopamine EC30 potentiation; actives deviate in either direction. B-score at 10 µM. actives 5.9% (n = 58,000). AID 641;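 active = luminescence count or its row- and column-corrected plate score outside the 99.7% band of the plate's sample wells, on either side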
mHtt clearance = mutant huntingtin protein clearance; AID 853; HeLa Exon1htt(103Q)mCFP, aggregate imaging; zero = plate's median compound well; actives 0.42% (n = 47,000); inhibition, % at 1.5 µM;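 active = inhibition of aggregate fluorescence above about 70%, also judged a hit by eye on the cell image, limit read from the data, passing the limit was not always enough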;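 also: cells exposed to compound for three days before fixation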
D1 PAM confirm = D1 receptor (human) allosteric modulation, confirmed; shares compounds with D1 allo mod; HEK293 D1 CRE-luciferase, dopamine EC30 potentiation; stronger effect = higher value; luminescence at 10 µM; actives 88% (n = 2,200);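 active = luminescence in either of two replicates above the same-plate mean plus 3 SD of the low-dose dopamine control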
D1 ag no DA = secondary test of D1 modulators: activity without dopamine; luminescence at 10 µM; HEK293 D1 CRE-luciferase, luminescence, no dopamine; stronger effect = higher value; shares compounds with D1 allo mod; actives 0.8% (n = 1,900); in the data active = luminescence above about 3900
Isoprot counter = isoproterenol response counter-screen activity for D1 modulators. shares compounds with D1 allo mod. HEK293 D1 CRE-luciferase, isoproterenol EC30 counter-screen. calls only at 10 µM. actives 63% (n = 2,200). AID 647;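 active = luminescence in either replicate above plate mean of wells with a partly effective reference agonist dose plus 3 SD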;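 also: isoproterenol raises cAMP through native beta-adrenoceptor Gs so signal bypasses D1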
Numbers stand for hits; . = inactive; / = no result shown; + = active, no number. Only some compounds are listed: those with a hit (about 8.9% of all), similar ones and a draw of the others.

SMILES	M1 antag	WNV protease inh	M1 ag	D1 allo mod	mHtt clearance	D1 PAM confirm	D1 ag no DA	Isoprot counter
O=c1c2cccc3c2c(nn1CN1CCOCC1)-c1ccccc1-3	.	.	.	5.3	/	8092	.	+
CCCC(=O)N1CCN(c2ccc([N+](=O)[O-])c(NC(C)c3ccccc3)c2)CC1 (stereo not given)	/	/	/	/	.	/	/	/
CC(C)OC(=O)CSc1nc2cccnc2n1C1CCCCC1	.	.	.	22.5	.	27160	.	+
CCOC(=O)c1sc(N(Cc2ccccc2)C(=O)CSc2nnc(C3CC3)n2N)nc1C	.	.	.	6.16	/	18736	.	+
Cc1n[nH]c(C)c1S(=O)(=O)N1CCN(C2CCCCC2)CC1	.	.	.	.	/	/	/	/
O=c1cc(Nc2ccc3c(c2)OCCO3)[nH]c(=O)n1-c1ccc(Br)cc1	.	.	.	/	.	/	/	/
CCn1nccc1C(=O)Nc1ccc(Cl)cc1Cl	.	.	.	.	.	/	/	/
Cc1noc(C)c1S(=O)(=O)N(CC(=O)N1CCCCCC1)c1ccc(C(C)C)cc1	.	.	.	1.82	.	.	.	.
COc1ccccc1OCC(=O)Nc1ccc(S(=O)(=O)Nc2nc(C)cc(C)n2)cc1	.	.	.	.	/	/	/	/
c1coc(CNc2ncnc3sc4c(c23)CCCCC4)c1	.	.	.	11	/	11680	.	+
COc1ccccc1-c1cc(C2CC2)nc(N)c1C#N	.	.	.	9.4	.	11344	.	+
Cc1cc2ncn(S(=O)(=O)N3CCCCC3)c2cc1C	.	.	.	.	/	/	/	/
CCOC(=O)CNC(=O)CSc1nc2cccnc2n1C1CCCCC1	.	.	.	7.64	.	13776	/	+
CCCN(CCO)Cc1ccc(F)c(Br)c1	.	.	.	.	/	/	/	/
CC(=O)Nc1ccc(N2CCCCC2)cc1	/	/	/	/	.	/	/	/
CCc1nnc2n1N=C(c1ccc(-c3cc(Cl)ccc3Cl)o1)CS2	.	.	.	.	/	/	/	/
CCc1c(C)nc2ncnn2c1NCc1cccs1	/	/	/	/	.	/	/	/
Cc1cc(-c2cccs2)c2c(n1)sc1c(=O)[nH]c(=O)[nH]c12	.	.	.	9.9	.	13116	.	.
C=CCc1c(C)nc(SC)nc1Nc1ccc(C(=O)O)cc1	.	.	.	8.2	.	11532	/	.
O=C(O)c1ccc(COc2ccc(CO)cc2Cl)cc1	.	.	.	.	/	/	/	/
Cn1c(C(=O)N2CCCc3ccccc32)cc2sccc21	.	.	.	.	.	/	/	/
Cc1ccc2c(c1)N(Cc1ccc3c(c1)OCO3)C(=O)C(C)O2 (stereo not given)	.	.	.	/	.	/	/	/
O=S(=O)(c1ccccc1)N1CCN(c2ncccn2)CC1	/	/	/	/	.	/	/	/
CSC1=NC(NCCCO)c2c(sc3c2CC(C)(C)OC3)N1 (stereo not given)	.	.	.	3.87	.	11400	.	.
NC(=O)NC(=O)Nc1ccccc1Cl	.	.	.	2.8	/	7220	.	.
SMILES	M1 antag	WNV protease inh	M1 ag	D1 allo mod	mHtt clearance	D1 PAM confirm	D1 ag no DA	Isoprot counter
COc1cccc(NC(=O)CN2C(=O)COc3ccc(Cl)cc32)c1	.	.	.	.	/	/	/	/
O=S(=O)(c1ccc(Cl)c(C(F)(F)F)c1)N1CCN(CC(O)COCC2CCCO2)CC1 (stereo not given)	.	.	.	.	/	/	/	/
COc1ccc(Nc2ncc3c(n2)CC(c2ccc(OC)cc2)CC3=O)cc1 (stereo not given)	.	.	.	7.5	.	11768	.	+
Cc1cc(C)n(-c2nc(C)nc(NCc3ccccc3)n2)n1	.	.	.	6.7	.	14476	.	+
COc1nc(C)ccc1-c1noc(-c2ccncc2)n1	.	.	.	6.7	.	7856	.	.
CCn1c(=O)c2c(n3cnnc13)-c1ccccc1CC21CCCCC1	.	.	.	26	.	16572	.	+
Nc1nonc1-n1nncc1-c1ccccc1	.	.	.	5.93	/	10724	.	+
Cc1ccc(N2CC(C(=O)NC3=NCCS3)CC2=O)cc1 (stereo not given)	.	.	.	/	/	/	/	/
COc1cc(-c2nn3c(Cc4ccccc4)nnc3s2)cc(OC)c1OC	.	.	.	3.98	.	9884	.	+
CCOC(=O)c1ccc(N2CN=C3SCC(=O)N3C2)cc1	.	.	.	3.1	.	5848	.	.
C=CCn1c(SCC(=O)N2CCOCC2)nc2sc3c(c2c1=O)CCCC3	.	.	.	3.4	.	7424	.	+
CCOC(=O)N1CCN(c2c(NCCCN(CC)CC)c(=O)c2=O)CC1	/	/	/	/	.	/	/	/
Cc1c(S(=O)(=O)Nc2cccc(Cl)c2)c(=O)n(C)c(=O)n1C	.	.	.	2.7	/	.	.	.
N#CCCSc1ncnc2c1oc1ccccc12	.	.	.	5.4	.	14144	.	+
NC(=O)C1CCN(c2nc(C3CC3)nc3c2nnn3Cc2ccccc2)CC1	.	.	.	15	/	24680	.	+
Cc1cccc(Cc2c(C)nc3c(C(=O)NCc4ccco4)cnn3c2C)c1	.	.	.	3.9	.	8112	.	.
COC(=O)c1ccc(-n2nnnc2SCc2ccccc2OC)cc1	.	.	.	.	/	/	/	/
Cc1cc(NC(=O)CS(=O)(=O)c2cn(Cc3ccc(F)cc3)c3ccccc23)no1	.	.	.	.	/	/	/	/
Cc1cccc(-n2c(CCCN3C(=O)c4ccccc4C3=O)nc3ccccc3c2=O)n1	.	.	.	.	/	/	/	/
O=C(Nc1ccc2c(c1)C(=O)N(c1ccccc1)C2=O)C1CCCO1 (stereo not given)	/	/	/	/	.	/	/	/
CCOC(=O)c1sc(C(=O)OCC)c(OCCO)c1OCCO	.	.	.	.	.	/	/	/
O=C(CN1CCCN(S(=O)(=O)c2ccc(Br)cc2)CC1)Nc1ccc2c(c1)OCO2	.	.	.	.	.	/	/	/
O=C(CNS(=O)(=O)c1ccc(F)cc1)N1CCN(c2ccccc2)CC1	.	.	.	.	.	/	/	/
Cn1c(C(C#N)C2=C(Cl)C(=O)N(c3ccccc3)C2=O)nc2ccccc21 (stereo not given)	.	.	.	.	/	/	/	/
COc1cc(C(=O)N(CCc2ccccc2)C2CC3CCC(C2)N3C)cc(OC)c1OC (stereo not given)	.	.	.	.	/	/	/	/
CC(=O)O[C@H]1CC[C@@]2(C)C(CCC3C2CC[C@]2(C)OC(=O)CCC32)C1 (stereo not given in full)	/	/	/	/	.	/	/	/
O=C(Nc1ccc(F)cc1)N1CCOCC1	.	.	.	5.36	.	.	.	.
CCn1cnc2scc(-c3ccccc3)c2c1=O	10.4	.	.	14.8	/	14788	/	+
CCNc1nc(SC(C)C(=O)OC)nc(N2CCOCC2)n1 (stereo not given)	.	.	.	6.98	/	16348	.	+
CCC(=O)n1nc(NCc2ccccc2OC)nc1NCc1ccccc1OC	.	.	.	.	.	/	/	/
